About 8,600 (12%) of roughly 69,000 compounds showed an effect of 50% or more. The sample as a whole holds a higher share of strong results than the screen did.

The assay has as its system Plasmodium berghei. The experiment in a line: Screen against P. berghei liver stage (PbLuc), transformed with Luciferase, at 10uM. It counts as functional, HepG2. Conditions: tested at 10 uM.
Take `CC(C)CCC(C)NC(=O)c1ccc(OCC(N)=O)cc1` (stereo unspecified): the INHIBITION was -36.5%. For the molecule `c1ccc(CN2CCC(Cc3noc(C4CC4)n3)CC2)cc1`, the INHIBITION is recorded as 28.8%. For `Cc1cccc2c(CCNS(=O)(=O)C3CCOC3)c[nH]c12` (stereo unspecified) the value was 39.2%. For `Cc1noc(C(C)C)c1C(=O)NCCCN1CCC(C)CC1` the value was -12.1%; for `Cc1nnc(C(NS(=O)(=O)c2cc(C#N)ccc2C)C(C)C)[nH]1` (stereo unspecified), 49.1%. As to `CN(Cc1cscn1)C(=O)C(c1ccccc1)N1CCSCC1` (stereo unspecified), the INHIBITION was found to be 60.3%. For `O=C(CCc1ccccc1)C1CCCN(C(=O)c2cncc(Cl)c2)C1` (stereo unspecified) the value was 42.5%; for `COCCN(C)C[C@@H]1CN(Cc2ccnc3ccccc23)C[C@@H]1CO`, 17.5%. The figure for `Cn1cc(CN2C[C@@H]3CCCO[C@@H]3[C@H](NC(=O)CC3CC3)C2)cn1` is 11.4%; for `N#Cc1cccc(OCCN2CCCC2C(=O)Nc2nccs2)c1` (stereo unspecified) it is 44%. Turning to `CC(=O)c1cc(CN2C[C@@H]3CC[C@H]2CN(S(C)(=O)=O)C3)cs1`, the INHIBITION worked out at -52.2%. Regarding `CC(C)CN1Cc2c(C(=O)NC3CC3)ncn2-c2ccccc2S1(=O)=O`, the INHIBITION is reported as 50.9%. `Cc1nccc(CNC(=O)NCCC(=O)N2CCCc3ccccc32)n1`: the INHIBITION is given as -15%. Turning to `CS(=O)(=O)NCc1ncn2c1CN(CCN1CCCC1)CCC2`, the INHIBITION came out at 31.1%.

As to `CCc1c(NCc2ccc(F)cc2)cnn1CC(C)C`, the INHIBITION is recorded as 22.6%. The figure for `O=C(NC1(c2nnn(CCO)n2)CCCC1)c1ccccc1` is -16.2%; for `CCN(C(=O)CN1CCCC1c1ccc(OC)cc1)c1ccccc1` (stereo unspecified) it is -47.9%. Consider `CCn1cnnc1C1CCN(C(=O)c2cnc(C)s2)CC1`, for which the INHIBITION is given as 27.6%. For `CC(C)c1cc(=O)[nH]c(-c2ccccc2CN2CCC(C)(C)C2)n1` the value was 29.4%. As to `O=C(NC[C@]1(O)CN(Cc2ncccc2F)C[C@H]1O)c1cc[nH]n1`, the INHIBITION was 40.4%.

For the molecule `O=C(CCN1CCCCO1)NCc1cn2c(n1)SCC2`, the INHIBITION is 78.4%. As to `Cc1ccc(OCCN(C)C(C)c2cccc(S(N)(=O)=O)c2)cc1` (stereo unspecified), the INHIBITION amounted to -31.8%.

Take `CSCc1cc(F)ccc1CNC(=O)N1CCC[C@@H]1CO`: the INHIBITION is reported as 31.9%. Take `CCn1cc(CN2CCCC(COc3ccccc3F)C2)cn1` (stereo unspecified): the INHIBITION amounted to 69.3%. `CCOC(=O)c1sc(NC(=O)COC)c(C#N)c1C`: the INHIBITION is -30.8%. The figure for `Cc1ccc(-c2nc(CN(Cc3ccco3)C3CCS(=O)(=O)C3)cs2)o1` (stereo unspecified) is 62.8%; for `Cc1nc(C)n(C2CCCN(C(=O)c3ccc(F)c(F)c3)C2)n1` (stereo unspecified) it is 6.333%; for `O=C([C@H]1C[C@H]2OCC[C@H]2N(Cc2ccco2)C1)N1CCCO1` it is 34.6%. In the case of `CCn1ccc2ccnc(CC3CN(C(=O)c4ccc(F)cc4)C3)c21`, the INHIBITION turned out to be 16.5%.

Turning to `CCOC1CCN(C(=O)NCc2cccc(-n3cccn3)c2)CC1`, the INHIBITION is reported as 1.98%. For `Cc1nnc(C(C)N2CCCN(Cc3ccc(C#N)cc3)CC2)o1` (stereo unspecified), the INHIBITION was 24%. For `COCCn1cc(CCC(=O)Nc2c(C)nn(C)c2C)c2ccccc21` the value was 39.4%. For `Cc1cccnc1CN1CCN(c2noc(-c3ccccc3)n2)CC1`, the INHIBITION is -13.2%.

For the molecule `CCOc1ccc(Cl)cc1CCNC(=O)Cn1ccccc1=O`, the INHIBITION is on record as -47%. The figure for `CCCc1nnsc1C(=O)N1CCCC1(C)C(=O)N1CCOCC1` (stereo unspecified) is -53.1%. Turning to `COCC(=O)N1CCCC(c2nc(N(C)C)ncc2-c2ccccc2)C1` (stereo unspecified), the INHIBITION is reported as 42.5%. For `Cc1cnc(C(=O)N2CCCN(Cc3cnn(C(C)C)c3)CC2)cn1` the value was 9.06%; for `CC(NC(=O)CSCC(N)=O)c1ccc(Oc2ccccc2)cc1` (stereo unspecified), 1.86%.

For the molecule `CCCC(C)CN1CCC(n2cc(C3CCCC3)nn2)CC1` (stereo unspecified), the INHIBITION stood at 61.1%. For `CC(C)Oc1cccc2c1c(NC(=O)CN(C)C)nn2CC(F)(F)F` the value was 7.77%. For `CCc1ncc2c(n1)CN(CCCc1nc3ccccc3o1)CC2` the value was 38.5%; for `O=C(NC1CCN(C2CC2)C1)c1cn(-c2ccc(F)cc2)nn1` (stereo unspecified), 14.3%; for `Cn1cccc(NC(=O)NCCc2cccc(O)c2)c1=O`, 57.3%. For `Fc1cnc(N2CCCC3(CCN(Cc4cccs4)C3)C2)nc1` (stereo unspecified) the value was 57.9%. With `COc1cccc(Cc2nnc(SCCS(C)(=O)=O)o2)c1`, the INHIBITION is given as 49.1%. For the molecule `Cc1cc(-n2nc(C)nc2-c2cn(CCN)nn2)ccn1`, the INHIBITION worked out at 41.5%.

`CCCN1CCN(C(=O)c2cc3ccccc3cn2)[C@H]2CS(=O)(=O)C[C@H]21`: the INHIBITION is 43.9%. For `Cc1nc(C)c(C(=O)N2CCc3nnc(C4CCCCN4C)n3CC2)o1` (stereo unspecified) the value was -4.68%. For `Cn1nc2c(cc1=O)CN(Cc1coc(-c3ccc(F)cc3)n1)CC2` the value was -0.113%. The figure for `COCCN1CCCC2(CCN(c3ncnc(C)c3C)C2)C1=O` (stereo unspecified) is 69.6%; for `Cc1ccc(C)c2c(O)cc(CN3CCC(=O)NCC3C)nc12` (stereo unspecified) it is 3.69%; for `Cc1ccc(C)c(-n2cc(CN3CC[C@@H](O)C3)c(-c3ccccc3)n2)c1` it is 39.9%. Take `CC(C)C1CCCN1C(=O)Nc1ccc(=O)n(C)c1` (stereo unspecified): the INHIBITION was -22.1%. In the case of `COc1ccc(C(C)NC(=O)Cn2ccc(=O)n(C)c2=O)cc1OC` (stereo unspecified), the INHIBITION is given as 31.9%. As to `CC(C1CCN(Cc2c(Cl)cncc2Cl)CC1)N1CCOCC1` (stereo unspecified), the INHIBITION is 52.5%. The figure for `COCCC(=O)N1CCN(CC2CC2)c2nc(C)ccc2C1` is -7.24%. For `O=C(c1cnccn1)N1CCO[C@H]2[C@H](OCc3cccnc3)CC[C@@H]21`, the INHIBITION is 7.31%. The figure for `CNC(=O)[C@H]1C[C@H]2CN(C(=O)Nc3ccc(F)cc3)C[C@@H]1O2` is 13.4%; for `Cc1ccc(CN2CCN(Cc3ccncc3)[C@@H]3CS(=O)(=O)C[C@@H]32)cc1` it is 36.7%; for `CC1CCc2nn(CCNC(=O)Cc3cccs3)c(=O)cc2C1` (stereo unspecified) it is -45.7%. Consider `N#Cc1ccccc1OCCN1CCC(N2CCNC2=O)CC1`, for which the INHIBITION is reported as 24%. The figure for `O=C([C@H]1CCCO1)N1CC[C@H](O)[C@@H]1Cc1ccncc1` is 33.2%; for `O=C(C1CCOCC1)N1C[C@H]2CC(OCc3ccccc3)C[C@H]2C1` (stereo partly specified) it is -25.3%.

As for `Cc1ccc(N2CCCC(NCc3nnc(-c4ccco4)o3)C2)nn1` (stereo unspecified), the INHIBITION was 11.94%. For `NS(=O)(=O)CC1CCCN1CCOc1ccccc1F` (stereo unspecified) the value was 37.9%; for `Cc1nn(C)c2ncc(CN3CCN(Cc4ccco4)CC3)cc12`, 21.2%. For `CC(C)CS(=O)(=O)CC(=O)N1CCCC1c1noc(C2CC2)n1` (stereo unspecified) the value was 29%; for `NCCC1CN(c2nc(-c3ccccc3)nc3c2CCNC3)CCO1` (stereo unspecified), 38.2%. The figure for `COCCN1CCC(CNc2nc3ccccc3o2)CC1` is 61%; for `Cc1nc(C2(O)CCCNCC2)sc1CCOc1ccccc1` (stereo unspecified) it is 49.6%. `Cc1cc(N[C@H]2CCCN(Cc3ccccc3)C2)n2nc(C)cc2n1`: the INHIBITION stood at 63.7%. For `Cc1cccc2c1cnn2CCCNC(=O)c1ccnn1C` the value was 35%; for `CC(C)c1nnc(CN2CCC3(CC2)Nc2ccccc2NC3=O)o1`, -20.7%; for `Cc1ccc(CC(=O)N2CCOCC2c2c(C)n[nH]c2C)cc1` (stereo unspecified), 67.5%. For `CCCS(=O)(=O)N1CCC2(CN(c3cnn(C)c3)C(=O)CN2C)C1` (stereo unspecified), the INHIBITION turned out to be 21.6%. The figure for `Cc1n[nH]cc1CNCc1ccnc(OCC(F)(F)F)c1` is 28.5%; for `CC(=O)N1CCC(CCc2ccnc(NC(=O)c3ccccn3)c2)CC1` it is 21.95%.

As to `Cc1nnc(N2CCCC3(CN(Cc4cccnc4)CCO3)C2)o1` (stereo unspecified), the INHIBITION is listed as 22.2%. `CC1CCCN(CCNC(=O)c2ccn(-c3ccc(F)cc3)n2)C1` (stereo unspecified): the INHIBITION stood at 3.15%. As to `CC(CCN1CCCn2nc(CNS(C)(=O)=O)cc2C1)c1ccccc1` (stereo unspecified), the INHIBITION was 27.6%. The figure for `O=C(c1ccsc1)N1CCC2(CC1)COCCN(Cc1ccncc1)C2` is 25.2%. With `Cc1nc(-c2nnc[nH]2)sc1C(=O)N1CCCC1Cn1cccn1` (stereo unspecified), the INHIBITION came out at -1.45%.

Regarding `CCCN1CC[C@@H]2[C@@H](CO[C@H]2CNC(=O)c2nccn2C)C1`, the INHIBITION was 34%. The figure for `CC(=O)N1CCCN(C(=O)NCCOc2ccc3c(c2)CCC3)CC1` is 35.15%; for `Cc1nccc(CNC(=O)Nc2cc(C(F)(F)F)c[nH]c2=O)n1` it is 8.38%. The figure for `Cc1noc(CN2CCCC2c2noc(C3CC3)n2)n1` (stereo unspecified) is 38.5%; for `CN(Cc1ccc(C#N)cc1)c1ncc(C(N)=O)cc1Cl` it is 65.4%. The figure for `COc1ccc(C[C@H]2CN(C3CCOCC3)CC[C@@H]2OCC2CC2)cc1` is 29.7%; for `CN(Cc1cn2c(n1)CN(C(=O)CC1CC1)CC2)Cc1ccco1` it is 30.1%. Take `COCCCNC(=O)Cc1cc(-c2ccc(Cl)cc2)on1`: the INHIBITION was 53.7%. `Cc1cnn(CC2CCCN2Cc2nnc(-c3ccccc3)o2)c1` (stereo unspecified): the INHIBITION is on record as 40.9%. Take `CN(C)S(=O)(=O)N1CC[C@]2(C[C@H](OCc3ccccn3)CO2)C1`: the INHIBITION is given as 57.1%. On to `CCN1C(=O)CCC12CCC(NC(=O)NCc1cccnc1)CC2` (stereo unspecified), for which the INHIBITION is 25.8%. The figure for `CCNC(=O)[C@@H]1C[C@@H](NC(=O)c2ccc(C)s2)CN1Cc1ccccn1` is 18.9%; for `Cc1ccc(C(=O)N2CCC(Oc3ccc(C)c(C)c3)CC2)c(=O)[nH]1` it is 69.65%; for `CCc1nccn1C1CCCN(C(=O)C2=NN(C)C(=O)CC2)C1` (stereo unspecified) it is 53%. The figure for `CCc1noc(CCC(=O)N[C@@H]2CC[C@@H](n3ccnc3C)[C@@H]2O)n1` is 56.8%; for `COc1ccccc1C(=O)NS(=O)(=O)c1cccc(C#N)c1` it is 25.1%; for `Cc1ccc(S(=O)(=O)N2CCC(c3n[nH]cc3C(=O)N(C)C)CC2)cc1` it is 12.8%. On to `CC(C)N1CC(C(=O)NCc2ccnc(-n3cccn3)c2)CC1=O` (stereo unspecified), for which the INHIBITION is -28%. For `CC(C)N(C)Cc1nnc2n1CCN(S(=O)(=O)C1CC1)CC2` the value was 29%; for `Cc1ccc(S(=O)(=O)N2CCC3(CC(C(=O)NC4CCC4)=NO3)C2)cc1` (stereo unspecified), 5.67%.

With `Cc1cc(C(=O)N[C@H](C)c2onc(C)c2C(=O)O)c(C)o1`, the INHIBITION is -12.2%.

In the case of `CN(Cc1ccc(Cl)c(F)c1)C(=O)CCc1ccncc1`, the INHIBITION was 56.5%. Regarding `Cn1cc(N2CC3(CCN(Cc4ccsc4)CC3)OCC2=O)cn1`, the INHIBITION is recorded as 54.4%. The figure for `CSc1cc2c(cc1NC(=O)NCC(C)(C)C(N)=O)OCCO2` is 48.5%.
